Assay outcomes: PubChem BioAssay, National Center for Advancing Translational Sciences (NCATS)
This is one part of a sample in which hits are shown more often than they occur.
FH mod = Identification of activators of human fumarate hydratase by quantitative high-throughput screening | FH coupled MDH/diaphorase resazurin fluorescence, 15 min | Potency, µM (highest dose often 79.9 µM), inactives show top-dose activity change, negative = inhibition, most hits filed as inhibitors | 54,000 tested, 0.22% active | Fumarate hydratase, mitochondrial (Homo sapiens), P07954; note: potency is the fitted concentration of half-maximal effect; % is set by controls: 0 for no effect and ±100 for the full control effect; the screen sought activators but most active calls are inhibition curves; nearly all actives have a fitted effect of over 45% in size
PTAP-TSG101 blk = inhibitors of HIV-1 PTAP binding to human TSG101, validation; Potency, µM (series often up to 115 µM), most hits filed as inhibitors; Fluorescence polarization, FITC-PTAP peptide/Tsg101, 20 min; AID 1347069; Q99816; 44,000 tested, under 10 active; note: potency is the fitted concentration of half-maximal effect; 0% is about no effect
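qHTS FP binding, 20 min r.t.: 10 uM Tsg101 domain + 50 nM FITC-PTAP peptide, pH 7.5 HEPES buffer with TCEP and EDTA.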
B2AR arrestin ag = ADRB2 beta-arrestin recruitment. Potency, µM (top dose mostly 46.1 µM), most hits filed as activators. HTLA Tango cells, beta-arrestin recruitment, luciferase luminescence, 18 h. 44,000 tested, under 10 active;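 note: potency is the fitted concentration of half-maximal effect; 0% = DMSO and full agonism = EC100 isoproterenol or metaproterenol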
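Tango cell line, 1% FBS DMEM; cpd titration up to 46 microM; 18 hr, 37 degrees C, 5% CO2. Luciferin/ATP substrate mix added, 15 min RT, luminescence. %Activity, CRC fitting, curve-class categorization.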
GALK inh = inhibitors of human galactokinase (GALK). Potency, µM (titrated, usually from 57.5 µM), without a hit: at the top dose activity, negative = inhibition, actives largely listed as inhibitors. P51570. 44,000 tested, under 10 active. recombinant GALK, Kinase-Glo ATP luminescence, 1 h;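 note: plate controls were full GALK reaction for no effect and reaction lacking GALK for full effect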
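Human GALK (5 nM) was incubated with 35 uM ATP and 100 uM galactose in 20 mM HEPES pH 8.0 with MgCl2, NaCl, DTT and BSA for 1 h at room temperature. Remaining ATP was measured by Kinase-Glo Plus luminescence.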
NTMT1 inh = inhibitors of human N-terminal methyltransferase NTMT1 | NTMT1 MTase-Glo SAH luminescence, purified enzyme | AID 1645870 | Potency, µM (doses to about 114 µM), without a hit: at the highest dose activity change, negative = inhibition, actives largely listed as inhibitors | 59,000 tested, 2.5% active;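 note: potency is the fitted concentration of half-maximal effect; plate controls were DMSO vehicle for no effect and no enzyme for full effect; nearly all actives have a fitted effect of over 65% in size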
DYRK1A inh = inhibitors of human DYRK1A kinase. shares compounds with NTMT1 inh. recombinant DYRK1A, Kinase-Glo ATP depletion luminescence. Potency, µM (titrated, usually from 76.9 µM), for the others: at the highest dose activity change, negative = inhibition, usual class: inhibitors. 100 tested, 80% active. AID 2705
CLK4 KinaseGlo = inhibits human CLK4 kinase in Kinase-Glo confirmation. shares compounds with NTMT1 inh. recombinant Clk4, Kinase-Glo ATP luminescence, 4.5 h. Potency, µM (titrated, usually from 76.9 µM), for inactives: at the top dose activity, negative = inhibition, most hits filed as inhibitors. 90 tested, 90% active
Sfp PPTase inh = inhibitors of Bacillus subtilis Sfp PPTase, optimization followup. shares compounds with NTMT1 inh. purified Sfp PPTase enzyme activity, qHTS. Potency, µM (doses to about 114 µM), for the others: at the top dose activity change, negative = inhibition, hits mostly inhibitors. 230 tested, 78% active
HM489 growth = B. subtilis HM489 growth inhibition. shares compounds with NTMT1 inh. B. subtilis HM489 (acpS-) growth, BacTiter-Glo, 5 h. Potency, µM (highest dose often 114 µM), for inactives: at the top dose activity change, negative = inhibition, usual class: inhibitors. 220 tested, 50% active. AID 540353
Sfp PPTase gel = inhibits B. subtilis Sfp PPTase in gel assay; shares compounds with NTMT1 inh; purified Sfp PPTase, gel-based product detection; Potency, µM (titrated, usually from 250 µM), without a hit: at the top dose activity change, negative = inhibition, hits mostly inhibitors; 220 tested, 54% active; AID 540355
Sfp inh SAR2 = inhibitors of Bacillus subtilis Sfp PPTase, SAR round 2 | shares compounds with NTMT1 inh | purified Sfp enzyme, PPTase activity, qHTS | Potency, µM (doses to about 57.1 µM), for inactives: at the top dose activity change, negative = inhibition, actives largely listed as inhibitors | 230 tested, 87% active
HSD17B4 inh = HSD17B4 (human) inhibition, HPGD counter-screen. shares compounds with NTMT1 inh. purified HSD17B4, estradiol/NAD+, NADH fluorescence. Potency, µM (titrated, usually from 57.1 µM), for inactives: top-dose activity change, negative = inhibition, hits mostly inhibitors. 230 tested, 10% active
ALDH1A1 counter = ALDH1A1 (human) inhibition, HPGD counter-screen. Potency, µM (doses to about 57.1 µM), for inactives: at the top dose activity change, negative = inhibition, usual class: inhibitors. shares compounds with NTMT1 inh. 230 tested, 93% active. recombinant ALDH1A1, NADH fluorescence, propionaldehyde/NAD+
NNMT counter = blocks human NNMT methyltransferase; shares compounds with NTMT1 inh; NNMT MTase-Glo luminescence, SAH detection; Potency, µM (highest dose often 57.1 µM), inactives show at the top dose activity, negative = inhibition, actives largely listed as inhibitors; 120 tested, 10% active
* hit, by the source's call; i = inactive; ? = inconclusive; · = no result given; [ ] = dose if it differs, or a comment. Calls come from the whole dose curve; as a rule, active = well fitted curve in the direction sought with a large enough effect; inconclusive = small, poorly fitted or top-dose-only effect, or another doubt; inactive = no such curve, though single readings can be large; an effect the other way counts as inactive or inconclusive.

SMILES | FH mod | PTAP-TSG101 blk | B2AR arrestin ag | GALK inh | NTMT1 inh | Sfp PPTase inh | HM489 growth | Sfp PPTase gel | Sfp inh SAR2 | HSD17B4 inh | ALDH1A1 counter | others
CC[N+]1(C/C2=C/CCCCCC2)CCC(NC(=O)C2c3cc(Cl)ccc3Oc3ccc(Cl)cc32)CC1 (stereo unspecified) | 1.8% | · | · | · | ? | · | · | · | · | · | · | NNMT counter=?
Cc1cc(C)nc(NC(=S)N2CCN(S(=O)(=O)c3cccc(C(F)(F)F)c3)CC2)c1 | · | · | · | · | ? | 2.35µM* | ? | -29.3% | 0.81µM* | -18.5% | 21.5µM*
CN(CCc1ccco1)c1ncnc2ccc(-c3ccc4c(c3)OCO4)cc12 | · | · | · | · | ? | · | · | · | · | · | · | CLK4 KinaseGlo=0.0923µM*
O=C(NCCc1nc2ccccc2n1CCOc1cccc([N+](=O)[O-])c1)C1CCCCC1 | · | · | · | · | -5.7% | · | · | · | · | · | ·
Cc1ccc2nc(N3CCN(c4cccc(C(F)(F)F)c4)CC3)c3nnnn3c2c1 | · | i | i | 2.5% | · | · | · | · | · | · | ·
CC(c1ccco1)N(C)c1ncnc2ccc(-c3ccc4c(c3)OCO4)cc12 (stereo unspecified) | · | · | · | · | · | · | · | · | · | · | · | DYRK1A inh=0.26µM*
OCc1ccnc(NC(=S)N2CCN(c3cccc(C(F)(F)F)c3)CC2)c1 | · | · | · | · | -1.4% | 59.1µM* | 52.7µM* | 37.0% | 32.4µM* | -20.6% | 24.1µM*
FC(F)(F)c1cccc(N2CCN(C(=S)Nc3cc4ccccc4cn3)CC2)c1 | · | · | · | · | · | 46.9µM* | -1.2% | 15.8µM* | 12.9µM* | 24.1µM* | 15.2µM*
Cc1ccnc(C(=S)N2CCN(c3cccc(C(F)(F)F)c3)CC2)c1 | · | · | · | · | -1.6% | ? | ? | 6.2% | ? | -6.7% | 17.1µM*
Cc1ccnc(NC(=S)N[C@H]2CCN(c3cccc(C(F)(F)F)c3)C2)c1 | · | · | · | · | 8.2%[57.5 µM] | -3.0% | ? | ? | ? | -0.3% | 21.5µM*
